Test results as given in the supplement of paper PMC10515830.
Counter-ions that a name gives are not always drawn.

Key:
Details in all cases: 10 µM; exposure time 6 h
[1] = test system: Danio rerio larvae (5 dpf); experiment: difference in excitability vs DMSO (percentage points); higher = more excitable than DMSO
Summary of the method: (§1)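 Wild-type zebrafish larvae at 5 dpf were kept in 96-well plates and exposed for 6 h to 100 µL egg water holding library compound at a final concentration of 10 µM. From 3 h into exposure, the plates were held at 28.5 ℃ and photographed every 6 s through a 3-h programme of moving lines and 100 ms, 400Hz tones. Each behaviour was scored by Z-LaP Tracker, a DeepLabCut model, and averaged over 48 larvae per compound. Every value gives the compound mean minus the vehicle control mean, in percentage points.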

[2] = test system: Danio rerio larvae (5 dpf); experiment: difference in startle response vs DMSO (percentage points); higher = stronger startle than DMSO
Summary of the method: as §1

[3] = test system: Danio rerio larvae (5 dpf); experiment: difference in activity during first hour vs DMSO (percentage points); higher = more activity than DMSO
Summary of the method: as §1

[4] = test system: Danio rerio larvae (5 dpf); experiment: difference in habituation to acoustic stimuli vs DMSO (percentage points); higher = more habituation than DMSO
Summary of the method: as §1

[5] = test system: Danio rerio larvae (5 dpf); experiment: difference in combined optomotor response to red, green and blue moving lines vs DMSO (percentage points); higher = stronger optomotor response than DMSO
Summary of the method: as §1

Structure (SMILES)	difference in excitability [1]	difference in startle response [2]	difference in activity during first hour [3]	difference in habituation to acoustic stimuli [4]	difference [5]
CN(C/C=C/C#CC(C)(C)C)Cc1cccc2ccccc12 [Terbinafine (hydrochloride)]	7.35	0.627	1.02	-1.41	-4.42
CC(C)NCC(O)COc1ccc(COCCOC(C)C)cc1 (stereo not given) [Bisoprolol (hemifumarate)]	2.44	8.3	0.00157	3.42	-3.86
Cn1c(=O)c2c(ncn2C)n(C)c1=O [Caffeine]	5.33	2.45	2.64	7.15	4.07
CN1CC(=O)N2[C@H](c3ccc4c(c3)OCO4)c3[nH]c4ccccc4c3C[C@@H]2C1=O [Tadalafil]	3.64	1.33	0.0422	3.67	6.23
C[C@H]1[C@H](NC(=O)/C(=N\OC(C)(C)C(=O)O)c2csc(N)n2)C(=O)N1S(=O)(=O)O [Aztreonam]	-7.88	8.41	8.84	5.95	-0.4
CC[N+](C)(C)c1cccc(O)c1 [Edrophonium (chloride)]	-0.775	-0.613	5.67	7.33	3.51
Nc1nc(=O)n([C@@H]2CS[C@H](CO)O2)cc1F [Emtricitabine]	1.12	-4.62	11.4	4.83	7.06
C[C@@H]1CCO[C@H]2Cn3cc(C(=O)NCc4ccc(F)cc4F)c(=O)c(O)c3C(=O)N12 [Dolutegravir]	9.08	3.83	7.43	1.07	7.64
C[C@]12C=CC(=O)N[C@@H]1CC[C@@H]1[C@@H]2CC[C@]2(C)[C@@H](C(=O)Nc3cc(C(F)(F)F)ccc3C(F)(F)F)CC[C@@H]12 [Dutasteride]	18.8	-0.713	22.4	-8.39	-3.79
CN(C)CC[C@@H](c1ccc(Cl)cc1)c1ccccn1 [Dexchlorpheniramine (maleate)]	5.44	3.98	-18.8	1.79	-3.17
Cc1ccc(N(CC2=NCCN2)c2cccc(O)c2)cc1 [Phentolamine (mesylate)]	-0.363	0.261	20	5.59	-2.55
Cc1nnc(C(=O)NC(C)(C)c2nc(C(=O)NCc3ccc(F)cc3)c(O)c(=O)n2C)o1 [Raltegravir (potassium salt)]	-0.288	1.86	0.698	-5.1	5.8
CC(=O)N1CCN(c2ccc(OCC3COC(Cn4ccnc4)(c4ccc(Cl)cc4Cl)O3)cc2)CC1 (stereo not given) [Ketoconazole]	8	3.5	-5.85	-0.327	5.96
CCN(CC)C(=O)[C@@]1(c2ccccc2)C[C@H]1CN [Levomilnacipran (hydrochloride)]	9.82	0.949	-23	-1.84	-14.2
S=P(N1CC1)(N1CC1)N1CC1	0.228	0.991	4.02	0.555	1.07
CC(=O)Oc1cc2c(s1)CCN(C(C(=O)C1CC1)c1ccccc1F)C2 (stereo not given) [Prasugrel]	-1.17	0.187	-0.362	8.33	9.86
OC(Cn1cncn1)(Cn1cncn1)c1ccc(F)cc1F [Fluconazole]	-1.01	-5.1	-3.04	-5.58	3.09
CCCCc1oc2ccc(NS(C)(=O)=O)cc2c1C(=O)c1ccc(OCCCN(CCCC)CCCC)cc1 [Dronedarone (hydrochloride)]	7.9	-9.8	11.1	-12.7	-11.9
Cc1cc2nc3c(=O)[nH]c(=O)nc-3n(C[C@H](O)[C@H](O)[C@H](O)COP(=O)(O)O)c2cc1C [Riboflavin 5'-monophosphate (sodium salt hydrate)]	-1.24	-0.41	13.4	5.95	-0.41
COc1cc2ncnc(Nc3ccc(F)c(Cl)c3)c2cc1NC(=O)/C=C/CN1CCCCC1	16.4	0.667	-10.7	-0.587	6.72
Nc1nc(=S)c2[nH]cnc2[nH]1 [6-Thioguanine]	2.87	-3.35	1.36	0.958	6.09
CN1CCN(C2=Nc3ccccc3Oc3ccc(Cl)cc32)CC1 [Loxapine (succinate)]	20.5	-13.4	43.6	-11	-0.239
OC[C@H]1NC[C@H](O)[C@@H](O)[C@H]1O [1-Deoxygalactonojirimycin (hydrochloride)]	1.33	1.49	16.8	3.98	3.06
CNC(=O)c1ccc(N2C(=S)N(c3cnc(C#N)c(C(F)(F)F)c3)C(=O)C23CCC3)cc1F	-1.56	-1.13	6.27	0.499	11.9

Structure (SMILES)	difference in excitability [1]	difference in startle response [2]	difference in activity during first hour [3]	difference in habituation to acoustic stimuli [4]	difference [5]
CC(=O)O[C@@]12CO[C@@H]1C[C@H](O)[C@@]1(C)C(=O)[C@H](O)C3=C(C)[C@@H](OC(=O)[C@H](O)[C@@H](NC(=O)OC(C)(C)C)c4ccccc4)C[C@@](O)([C@@H](OC(=O)c4ccccc4)[C@H]21)C3(C)C [Docetaxel (hydrate)]	4.98	-2.23	-2.75	-0.117	-1.11
CC(C)C[C@H](NC(=O)CNC(=O)c1cc(Cl)ccc1Cl)B1OC(=O)C(CC(=O)O)(CC(=O)O)O1	-1.67	1.83	2.45	4.21	5.88
C#CCN[C@@H]1CCc2ccccc21 [Rasagiline]	3.5	1.96	10.2	4.46	6.27
C#C[C@]1(O)CC[C@H]2[C@@H]3CCc4cc(OC)ccc4[C@H]3CC[C@@]21C [Mestranol]	23	-9.55	-22.7	1.6	-16.5
CNS(=O)(=O)CCc1ccc2[nH]cc(C3CCN(C)CC3)c2c1 [Naratriptan (hydrochloride)]	8.93	2.03	-1.59	7.18	-2.72
CN(C)CCC=C1c2ccccc2CCc2ccccc21 [Amitriptyline (hydrochloride)]	2.65	5.98	-3.87	-14.7	-8.17
COc1cccc2c1C(=O)c1c(O)c3c(c(O)c1C2=O)C[C@@](O)(C(C)=O)C[C@@H]3O[C@H]1C[C@H](N)[C@H](O)[C@H](C)O1 [Daunorubicin (hydrochloride)]	19.8	4.36	-3.27	5.5	-1.09
NS(=O)(=O)c1cc(Cl)c(Cl)c(S(N)(=O)=O)c1 [Dichlorphenamide]	1.47	-2.89	-2.19	-4.78	-8.01
CC(=O)N[C@H]1[C@H]([C@H](O)[C@H](O)CO)OC(C(=O)O)=C[C@@H]1NC(=N)N [Zanamivir]	1.36	-2.53	-16.7	1.69	-6.11
CCCCCCOC(=O)NC(=N)c1ccc(NCc2nc3cc(C(=O)N(CCC(=O)OCC)c4ccccn4)ccc3n2C)cc1 [Dabigatran etexilate]	7.34	2.07	-7.27	0.895	2.07
CC(C)OC(=O)OCOP(=O)(CO[C@H](C)Cn1cnc2c(N)ncnc21)OCOC(=O)OC(C)C [Tenofovir Disoproxil (fumarate)]	9.75	2.55	6.31	0.343	8.11
CC(=O)NC[C@H]1CN(c2ccc(N3CCOCC3)c(F)c2)C(=O)O1 [Linezolid]	-5.19	5.59	-0.74	3.24	0.137
O=c1[nH]c(=O)n([C@H]2C[C@H](O)[C@@H](CO)O2)cc1F [Floxuridine]	5.02	-2.11	5.28	-3.55	1.72
OC(c1cc(C(F)(F)F)nc2c(C(F)(F)F)cccc12)C1CCCCN1 (stereo not given) [Mefloquine (hydrochloride)]	20.8	-3.76	-1.02	-0.417	-0.0553
O=C(O)Cc1ccccc1Nc1c(Cl)cccc1Cl [Diclofenac (sodium salt)]	17.2	-1.39	2.16	-5.15	2.67
CC(C)(C)NCC(O)c1ccc(O)c(CO)c1 (stereo not given) [Salbutamol]	8.67	1.17	20.7	-4.78	5.67
O=C(O)CCCCCCCC(=O)O [Azelaic Acid]	1.68	4.07	-2.89	4.6	6.08
CC1=C(C(=O)O)N2C(=O)[C@@H](NC(=O)[C@H](N)c3ccc(O)cc3)[C@H]2SC1 [Cefadroxil (hydrate)]	4.89	-1.88	6.54	-3.34	7.44
C[C@]12CCC3=C4CCC(=O)C=C4CC[C@H]3[C@@H]1CC[C@@]2(O)CC#N [Dienogest]	6.14	-3.1	11.2	4.78	1.22
CCN(Cc1ccncc1)C(=O)C(CO)c1ccccc1 (stereo not given) [Tropicamide]	1.51	-4.55	14.3	-1.41	6.16
CCOC(=O)[C@H](CCc1ccccc1)N[C@@H](C)C(=O)N1[C@H](C(=O)O)C[C@@H]2CCC[C@@H]21 [Ramipril]	-5.85	-2.41	5.42	-0.379	7.67
CC(=O)O[C@]1(C(C)=O)CC[C@H]2[C@@H]3C=C(C)C4=CC(=O)CC[C@]4(C)[C@H]3CC[C@@]21C [Megestryl Acetate]	20.8	-4.3	4.4	-8.79	-10.8
COc1cccc2c1C(=O)c1c(O)c3c(c(O)c1C2=O)C[C@@](O)(C(=O)CO)C[C@@H]3O[C@H]1C[C@H](N)[C@@H](O)[C@H](C)O1 [Epirubicin (hydrochloride)]	9.14	0.312	-7.5	5.65	1.76
